Results: PubChem BioAssay AID1159604 (The Scripps Research Institute Molecular Screening Center, 2016)
The other results are listed elsewhere or left out. Values without a mark were called inactive. Activity calls are given as the source filed them.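 Rule for the calls: active = IC50 of 10 µM or lower in the counterscreen; inactive = IC50 above 10 µM.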

Experiment: AlphaScreen signal interference by compounds, dose response, artefact control for ASK1 inhibitor project, biochemical, TruHits beads (AID 1159604);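 note: loss of AlphaScreen light from TruHits beads alone with no ASK1 enzyme present; potency of signal reduction so a low IC50 flags an assay artifact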
Conditions: signal interference counterscreen

Row | Structure (SMILES) | IC50
1 | FC(F)(F)c1cccc(CNc2nc(N3CCN(Cc4ccc5c(c4)OCO5)CC3)nc3c2ncn3-c2ccccc2)c1 | > 20.1 µM
2 | Cc1cc(Nc2ccc3c(c2)OCO3)nc(Nc2cccc(N(C)C)c2)n1 | 4.88 µM (active)
3 | COc1cc(Nc2nc(N3CCc4ccccc4C3)nc3c2ncn3-c2ccccc2)cc(OC)c1OC | > 20.1 µM
4 | Fc1cnc(Nc2ccc(N3CCNCC3)cc2)cc1-n1cnc(Nc2ccccc2)n1 | > 19.2 µM
5 | FC(F)(F)c1cccc(CNc2nc(Nc3ccc(N4CCOCC4)cc3)nc3c2ncn3-c2ccsc2)c1 | > 20.1 µM
6 | c1ccc(-c2ncn[nH]2)c(Nc2ccnc(Nc3ccc(N4CCOCC4)cc3)c2)c1 | > 19.2 µM
7 | COc1cc2nc(Nc3cccc(N(C)C)c3)nc(Nc3cc(OC)c(OC)c(OC)c3)c2cc1OC | 8.29 µM (active)
8 | Cc1ccccc1-c1cscc1Nc1cnn(-c2cccc(C(=O)Nc3ccc(N4CCOCC4)cc3)c2)c1 | > 19.2 µM
9 | CN1CCN(c2nc(C3COc4ccccc4O3)nc3ccc(-c4cn[nH]c4)cc23)CC1 (configuration not stated) | > 19.2 µM
10 | Nc1nc(Nc2ccc(N3CCOCC3)cc2)cc(-c2ccc3[nH]ccc3c2)n1 | 11.9 µM
11 | COc1ccc(CCNc2cc(C)nc(Nc3cccc(N(C)C)c3)n2)cc1 | 4.77 µM (active)
12 | FC(F)(F)c1cccc(CNc2nc(N3CCN(c4ccccn4)CC3)nc3c2ncn3-c2ccsc2)c1 | > 20 µM
